# Several values for one entry are separate records, joined by “and”; a condition that tells them apart may be missing. Identical values can stand only once. Inconclusive results are not listed. A structure can be active in one record and inactive in another. Activity calls are given as the source filed them. Unless noted, how the calls were made is not given here.
# Assays:
# [1] = kinase inhibitors against Plasmodium liver-stage infection, cell-based, known kinase inhibitor set, luminescence, hepatoma host viability (AID 624392); conditions: Plasmodium liver stage in hepatoma cells, luciferase luminescence, concentration not given here; liver cell % of control: measured here: host liver cell viability; parasite % of control: stronger effect = lower value;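 further: infected cells incubated roughly two days before readout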
# [2] = modulators of glucocorticoid suppression of NF-kB, cell-based, luciferase, IL-1B stimulus, dexamethasone (AID 624486); conditions: NF-kB luciferase reporter, IL-1B + dexamethasone, luminescence; percent of negative control (+Dex): actives lie on both sides, concentration not given here; z-score: measured here: IL-1B alone, no Dex;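 on percent of negative control (+Dex): 100% = mean signal of vehicle control wells on the plate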
# [3] = biological target: Cellular tumor antigen p53 (Homo sapiens) (UniProt P04637); experiment: kinase inhibitors altering GFP-p53 stability in HPV16-positive cells, imaging, known kinase inhibitor set, EGFP/DsRed ratio (AID 1053116); conditions: stronger effect = higher value; EGFP object count: measured here: GFP-p53 positive objects count;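 further: cells exposed to compounds for 24 h at 37 °C before reading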
# [4] = IRF3 reporter activation in THP-1 macrophages, cell-based, PMA-stimulated THP-1, luminescence (AID 1053176); conditions: PMA-differentiated THP-1, IRF3 reporter luminescence; stronger effect = higher value
# [5] = growth inhibition of DIPG glioma cells, dose response, cell-based, JHH-DIPG-1, MIPE4.0, CellTiter-Glo, qHTS (AID 1347062; cut-off not given, nearly all actives have AC50 up to about 27 µM;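 on AC50: cells exposed to compound for two days before readout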); conditions: JHH-DIPG-1 viability, CellTiter-Glo ATP luminescence
# [6] = growth inhibition of DIPG glioma cells, dose response, cell-based, SU-DIPG-IV, MIPE4.0, CellTiter-Glo, qHTS (AID 1347063; cut-off not given, nearly all actives have AC50 up to about 30 µM;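 further: compound exposure lasted 48 hours before the viability readout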); conditions: SU-DIPG-IV viability, CellTiter-Glo ATP luminescence
# [7] = viability loss in pontine glioma line – cell-based, SU-DIPG-XXV, MIPE5.0, CellTiter-Glo, qHTS, dose response (AID 1347065; cut-off not given, nearly all actives have AC50 up to about 26 µM;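 further: cells exposed to compound for 48 hours before ATP readout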); conditions: CellTiter-Glo ATP luminescence
# [8] = SU-DIPG-VI glioma cell viability, MIPE4.0 library, CellTiter-Glo luminescence, qHTS (AID 1347066; cut-off not given, nearly all actives have AC50 up to about 30 µM;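 further: cells exposed to compound for 48 hours before readout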); conditions: CellTiter-Glo ATP luminescence
# [9] = JHH-DIPG-1 glioma cell viability, MIPE5.0 library, CellTiter-Glo luminescence, qHTS (AID 1347067; cut-off not given, nearly all actives have AC50 up to about 26 µM;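 further: cells exposed to compound for 48 hours before readout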); conditions: JHH-DIPG-1 glioma viability, CellTiter-Glo ATP luminescence
# [10] = SU-DIPG-XXV glioma cell viability, MIPE5.0 library, qHTS (AID 1347068; cut-off not given, nearly all actives have IC50 up to about 30 µM;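 on IC50: cells exposed to compound for 48 hours before viability readout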)
# [11] = kinase inhibitors altering Pseudomonas killing of worms, whole organism (AID 651566);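 further: tested at 14 µM; sign flipped so higher z means a lower ratio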; conditions: C. elegans killed by P. aeruginosa, survival ratio
# [12] = activators of macrophage pro-inflammatory response, cell-based, murine, luminescence (AID 652131); conditions: murine macrophage pro-inflammatory reporter, stronger effect = higher value
# [13] = survival rescue of mitochondrial mutant cells in low glucose, primary screen, MELAS cybrids, Rieske KO mouse fibroblasts, CellTiter-Glo (AID 1508586;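 active means mean z-score across replicates of 1.96 or higher in either the MELAS or the Rieske mutant cell line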;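 further: z relative to plate mean and SD of compound and empty wells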)
# [14] = sensitizers of A549 cells to miR-34 induction, primary screen, imaging, A549 dox-inducible miR-34, nuclei and caspase counts (AID 1347080;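 active means compounds whose cell count with miR-34 switched on is under 0.7 times the count with it off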); conditions: A549 miR-34 inducible, Hoechst nuclei count, 48 h
# [15] = growth inhibition of DIPG glioma cells, dose response, cell-based, SU-DIPG-XIII, MIPE4.0, CellTiter-Glo, qHTS (AID 1347061; cut-off not given, nearly all actives have AC50 up to about 37 µM;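 further: cells exposed to compound for 48 hours before readout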); conditions: SU-DIPG-XIII viability, CellTiter-Glo ATP luminescence
# [16] = viability rescue of complex I mutant cybrids, primary screen, cell-based, galactose medium, ATP luminescence (AID 1645843;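 active means z-score of at least 1.8 in each of two replicates, scored against plate mean and spread of sample wells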;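 further: positive z means more ATP and so rescue of galactose-driven cybrid death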); conditions: complex I mutant cybrid cells, 72 h, stronger effect = higher value
# [17] = liver-stage malaria parasite growth inhibition, primary screen, cell-based, HepG2, luciferase luminescence, HepG2 viability (AID 624349; in the data active means parasite load remaining mostly below about 12%, no sharp cut-off; inactive means mostly above about 10%;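 further: 100% = mean of DMSO negative control wells on the same plate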); conditions: P. berghei liver stage in HepG2, luciferase luminescence, concentration not given here; parasite load remaining: stronger effect = lower value; viability: measured here: HepG2 viability without parasites
# [18] = growth inhibition of DIPG glioma cells, dose response, cell-based, SU-DIPG-XVII, MIPE5.0, CellTiter-Glo, qHTS (AID 1347060; cut-off not given, nearly all actives have AC50 up to about 26 µM;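 further: cells exposed to compound for 48 hours before viability readout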); conditions: SU-DIPG-XVII viability, CellTiter-Glo ATP luminescence
# [19] = MELAS cybrid survival, CellTiter-Glo 48 h, stronger effect = higher value
# [20] = Rieske KO mouse fibroblast survival, CellTiter-Glo 72 h
# [21] = stronger effect = lower value, cell number ratio, induced over uninduced
# [22] = measured here: relative caspase fold change +Dox/-Dox
# [23] = measured here: total cells with miR-34 induction, stronger effect = lower value
# [24] = measured here: total cells without miR-34 induction
# Chain of Cellular tumor antigen p53 (Homo sapiens) (P04637 whole entry, looked up): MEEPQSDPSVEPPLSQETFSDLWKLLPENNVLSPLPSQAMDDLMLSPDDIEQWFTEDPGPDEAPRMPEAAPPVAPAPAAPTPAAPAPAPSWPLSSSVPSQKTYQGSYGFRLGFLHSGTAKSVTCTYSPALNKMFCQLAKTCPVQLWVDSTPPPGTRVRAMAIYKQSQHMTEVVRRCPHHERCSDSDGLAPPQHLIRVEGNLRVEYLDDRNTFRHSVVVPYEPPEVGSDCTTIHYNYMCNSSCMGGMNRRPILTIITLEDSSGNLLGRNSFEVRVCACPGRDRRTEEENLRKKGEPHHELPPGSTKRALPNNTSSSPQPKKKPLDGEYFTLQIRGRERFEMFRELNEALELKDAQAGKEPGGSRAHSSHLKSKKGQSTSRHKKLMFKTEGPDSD
structure (smiles),measurement,setting,value
Cn1cc(C2=C(c3c4n(c5ccccc35)CCC(CN)C4)C(=O)NC2=O)c2ccccc21 (stereo not given),liver cell % of control,[1],84.3%
same,parasite % of control,[1],50.7% (inactive)
same,percent of negative control (+Dex),[2],89.5% (inactive)
same,z-score,[2],-0.37
same,EGFP object count,[3],2
same,EGFP/DsRed ratio,[3],0.0193 (inactive)
same,fraction signal,[4],-0.001 (inactive)
same,AC50,[5],13.2 µM (active)
same,AC50,[6],18.7 µM (active)
same,outcome,[7],inactive
same,AC50,[8],23.5 µM (active)
same,outcome,[9],inactive
same,outcome,[10],inactive
COc1cc(/C=N/Nc2ncnc3c2cnn3C(C)C)ccc1O,liver cell % of control,[1],128%
same,parasite % of control,[1],63.2% (inactive)
same,percent of negative control (+Dex),[2],92.5% (inactive)
same,z-score,[2],0.145
same,z-score,[11],-0.5 (inactive)
same,z-score,[12],-0.511 (inactive)
same,EGFP object count,[3],6.5
same,EGFP/DsRed ratio,[3],0.127 (inactive)
same,fraction signal,[4],-0.006 (inactive)
same,z-score,[13]; [19],-1.18 (inactive)
same,z-score,[13]; [20],1.02
Nc1ncnc2occ(-c3ccc(NC(=O)Nc4cc(C(F)(F)F)ccc4F)cc3)c12,liver cell % of control,[1],62.2% and 49.5%
same,parasite % of control,[1],12.5% (inactive) and 10.2% (inactive)
same,percent of negative control (+Dex),[2],62.5% (inactive) and 72.5% (inactive)
same,z-score,[2],-4.27 and -2.6
same,z-score,[11],-0.79 (inactive) and 0.505 (inactive)
same,z-score,[12],0.268 (inactive) and -0.714 (inactive)
same,EGFP object count,[3],2 and 1
same,EGFP/DsRed ratio,[3],0.017 (inactive) and 0.0224 (inactive)
same,fraction signal,[4],-0.0025 (inactive) and -0.0215 (inactive)
same,z-score,[13]; [19],0.841 (inactive) and 3.25 (active)
same,z-score,[13]; [20],-0.123 and -0.164
OCc1ccc(-c2nc(-c3ccc4c(c3)OCO4)c(-c3ccccn3)[nH]2)cc1,liver cell % of control,[1],108%
same,parasite % of control,[1],115% (inactive)
same,percent of negative control (+Dex),[2],106% (inactive)
same,z-score,[2],-0.455
same,z-score,[11],-0.12 (inactive)
same,z-score,[12],1.4 (inactive)
same,EGFP object count,[3],3.5
same,EGFP/DsRed ratio,[3],0.0782 (inactive)
same,fraction signal,[4],0.0015 (inactive)
same,z-score,[13]; [19],-0.819 (inactive)
same,z-score,[13]; [20],-0.0179
Cn1cc(C2=C(c3cn(CCCN)c4ccccc34)C(=O)NC2=O)c2ccccc21,liver cell % of control,[1],148%
same,parasite % of control,[1],23.2% (inactive)
same,percent of negative control (+Dex),[2],104% (inactive)
same,z-score,[2],-0.65
same,EGFP object count,[3],39
same,EGFP/DsRed ratio,[3],0.871 (inactive)
same,fraction signal,[4],-0.0135 (inactive)
same,fold change,[14]; [21],1.52 (inactive)
same,fold change,[14]; [22],0.871
same,cell count,[14]; [23],5190
same,cell count,[14]; [24],3420
Cn1c(=O)c(Oc2ccc(F)cc2F)cc2cnc(NC3CCOCC3)nc21,percent of negative control (+Dex),[2],102% (inactive)
same,z-score,[2],-0.045
same,EGFP object count,[3],4
same,EGFP/DsRed ratio,[3],0.0482 (inactive)
same,fraction signal,[4],-0.007 (inactive)
same,outcome,[15],inactive
same,outcome,[5],inactive
same,outcome,[7],inactive
same,outcome,[8],inactive
same,outcome,[9],inactive
same,outcome,[10],inactive
N#Cc1c(NC(=O)c2ccccc2F)sc2c1CCCC2,liver cell % of control,[1],160%
same,parasite % of control,[1],60.7% (inactive)
same,percent of negative control (+Dex),[2],282% (active)
same,z-score,[2],14.4
same,z-score,[11],0.24 (inactive)
same,z-score,[12],2.53 (inactive)
same,EGFP object count,[3],0
same,EGFP/DsRed ratio,[3],0 (inactive)
same,fraction signal,[4],-0.0035 (inactive)
same,fold change,[14]; [21],0.993 (inactive)
same,fold change,[14]; [22],0.12
same,cell count,[14]; [23],5190
same,cell count,[14]; [24],5220
same,z-score,[13]; [19],0.104 (inactive) and 0.195 (inactive)
same,z-score,[13]; [20],-0.249 and 0.00256
same,z-score,[16],0.305 (inactive)
COc1cc2ncn(-c3cc(OCc4ccccc4S(C)(=O)=O)c(C#N)s3)c2cc1OC,parasite load remaining,[17],28.4% (inactive)
same,viability,[17],80.2%
same,liver cell % of control,[1],84.7%
same,parasite % of control,[1],80.2% (inactive)
same,percent of negative control (+Dex),[2],72.5% (inactive)
same,z-score,[2],-0.135
same,z-score,[11],-0.355 (inactive)
same,z-score,[12],8.9 (active)
same,EGFP object count,[3],7.5
same,EGFP/DsRed ratio,[3],0.318 (inactive)
same,fraction signal,[4],0.0015 (inactive)
same,outcome,[15],inactive
same,outcome,[5],inactive
same,outcome,[6],inactive
same,outcome,[7],inactive
same,outcome,[8],inactive
same,outcome,[9],inactive
same,outcome,[10],inactive
same,z-score,[13]; [19],0.713 (inactive)
same,z-score,[13]; [20],-0.131
Fc1ccc(-c2nc3n(c2-c2ccncc2)CCS3)cc1,parasite load remaining,[17],45.5% (inactive)
same,viability,[17],65.6%
same,liver cell % of control,[1],122%
same,parasite % of control,[1],126% (inactive)
same,percent of negative control (+Dex),[2],112% (inactive)
same,z-score,[2],2.42
same,z-score,[11],0.075 (inactive)
same,z-score,[12],2.76 (inactive)
same,EGFP object count,[3],4
same,EGFP/DsRed ratio,[3],0.154 (inactive)
same,fraction signal,[4],-0.0105 (inactive)
same,fold change,[14]; [21],0.866 (inactive)
same,fold change,[14]; [22],1.21
same,cell count,[14]; [23],4970
same,cell count,[14]; [24],5730
same,z-score,[13]; [19],1.07 (inactive)
same,z-score,[13]; [20],0.11
same,z-score,[16],-0.365 (inactive)
Nc1ccc(C#Cc2cncnc2Nc2ccc(OCc3cccc(F)c3)c(Cl)c2)cc1,liver cell % of control,[1],98%
same,parasite % of control,[1],136% (inactive)
same,percent of negative control (+Dex),[2],106% (inactive)
same,z-score,[2],0.915
same,z-score,[11],-0.52 (inactive)
same,z-score,[12],-0.735 (inactive)
same,EGFP object count,[3],4
same,EGFP/DsRed ratio,[3],0.276 (inactive)
same,fraction signal,[4],0.001 (inactive)
same,z-score,[13]; [19],-0.813 (inactive)
same,z-score,[13]; [20],-0.0706
Nc1nc(-c2ccc(F)cc2)c(-c2ccc3ncccc3n2)s1,liver cell % of control,[1],158%
same,parasite % of control,[1],131% (inactive)
same,percent of negative control (+Dex),[2],85.5% (inactive)
same,z-score,[2],0.965
same,z-score,[11],-0.035 (inactive)
same,z-score,[12],-0.162 (inactive)
same,EGFP object count,[3],6
same,EGFP/DsRed ratio,[3],0.152 (inactive)
same,fraction signal,[4],-0.002 (inactive)
same,z-score,[13]; [19],0.38 (inactive)
same,z-score,[13]; [20],0.128
O=C1NC(=O)C(c2c[nH]c3ccccc23)=C1c1c[nH]c2ccccc12,parasite load remaining,[17],50.4% (inactive)
same,viability,[17],162%
same,liver cell % of control,[1],97.5%
same,parasite % of control,[1],26.7% (inactive)
same,percent of negative control (+Dex),[2],98% (inactive)
same,z-score,[2],-0.485
same,EGFP object count,[3],22.5
same,EGFP/DsRed ratio,[3],0.273 (inactive)
same,fraction signal,[4],-0.0025 (inactive)
same,AC50,[18],11.8 µM (active)
same,AC50,[7],18.6 µM (active)
same,IC50,[10],18.6 µM (active)
same,fold change,[14]; [21],1.26 (inactive)
same,fold change,[14]; [22],0.968
same,cell count,[14]; [23],5130
same,cell count,[14]; [24],4070
